From the supplement of paper PMC8728848
About 410 targets per protein were measured; listed, in parts, are those with the strongest signals and a random draw of the rest.

Legend:
Experiment in all cases: glycan array binding signal (z-score within array); higher = stronger binding
Details in all cases: glycan notation: IUPAC condensed, linker removed
[1] = target: Fuc(a1-2)Gal(b1-3)GlcNAc(b1-2)Man(a1-3)[Fuc(a1-2)Gal(b1-3)GlcNAc(b1-2)Man(a1-6)]Man(b1-4)GlcNAc(b1-4)GlcNAc
Summary of the method: (§1)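 The binding signal is a Z-score computed within each array and averaged over linkers. Arrays of the same protein sequence at different concentrations or buffers were also averaged together. Data originate from 3228 arrays in the Consortium for Functional Glycomics database, kept only where the protein sequence was available.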

[2] = target: Fuc(a1-2)Gal(b1-3)GlcNAc(b1-3)GalNAc
Summary of the method: as §1

[3] = target: Fuc(a1-2)Gal(b1-3)GlcNAc(b1-3)[Fuc(a1-2)Gal(b1-3)GlcNAc(b1-6)]GalNAc
Summary of the method: as §1

[4] = target: Fuc(a1-2)Gal(b1-3)GlcNAc6S
Summary of the method: as §1

[5] = target: Fuc(a1-2)Gal(b1-4)GlcNAc(b1-2)Man
Summary of the method: as §1

[6] = target: Fuc(a1-2)[Gal(a1-3)]Gal(b1-3)GlcNAc(b1-2)Man(a1-3)[Fuc(a1-2)[Gal(a1-3)]Gal(b1-3)GlcNAc(b1-2)Man(a1-6)]Man(b1-4)GlcNAc(b1-4)[Fuc(a1-6)]GlcNAc
Summary of the method: as §1

[7] = target: Fuc(a1-2)[Gal(a1-3)]Gal(b1-4)GlcNAc(b1-2)Man(a1-3)[Fuc(a1-2)[Gal(a1-3)]Gal(b1-4)GlcNAc(b1-2)Man(a1-6)]Man(b1-4)GlcNAc(b1-4)GlcNAc
Summary of the method: as §1

[8] = target: Fuc(a1-2)[Gal(a1-3)]Gal(b1-4)GlcNAc(b1-2)Man(a1-3)[Fuc(a1-2)[Gal(a1-3)]Gal(b1-4)GlcNAc(b1-2)Man(a1-6)]Man(b1-4)GlcNAc(b1-4)[Fuc(a1-6)]GlcNAc
Summary of the method: as §1

[9] = target: Fuc(a1-2)[GalNAc(a1-3)]Gal(b1-3)GlcNAc(b1-6)GalNAc
Summary of the method: as §1

[10] = target: Fuc(a1-2)[GalNAc(a1-3)]Gal(b1-4)[Fuc(a1-3)]GlcNAc(b1-3)GalNAc
Summary of the method: as §1

[11] = target: Fuc(a1-3)[Gal(b1-4)]GlcNAc(b1-6)[Gal(b1-3)GlcNAc(b1-3)]Gal(b1-4)Glc
Summary of the method: as §1

[12] = target: Fuc(a1-3)[Gal3S(b1-4)]Glc
Summary of the method: as §1

[13] = target: Fuc(a1-3)[GalNAc(b1-4)]GlcNAc
Summary of the method: as §1

Fuc(a1-4)GlcNAc = target: Fuc(a1-4)GlcNAc
Summary of the method: as §1

[14] = target: Gal(a1-3)Gal(b1-3)GlcNAc(b1-2)Man
Summary of the method: as §1

Gal(a1-3)GalNAc = target: Gal(a1-3)GalNAc
Summary of the method: as §1

Gal(a1-4)GlcNAc = target: Gal(a1-4)GlcNAc
Summary of the method: as §1

Gal(b1-2)Gal = target: Gal(b1-2)Gal
Summary of the method: as §1

[15] = target: Gal(b1-3)GlcNAc(b1-2)Man(a1-3)[Gal(b1-3)GlcNAc(b1-2)Man(a1-6)]Man(b1-4)GlcNAc(b1-4)GlcNAc
Summary of the method: as §1

[16] = target: Gal(b1-3)GlcNAc(b1-2)Man(a1-3)[Gal(b1-3)GlcNAc(b1-2)Man(a1-6)]Man(b1-4)GlcNAc(b1-4)[Fuc(a1-6)]GlcNAc
Summary of the method: as §1

[17] = target: Gal(b1-3)GlcNAc(b1-3)Gal(b1-4)[Fuc(a1-3)]GlcNAc
Summary of the method: as §1

[18] = target: Gal(b1-3)GlcNAc(b1-6)[Gal(b1-3)]GalNAc
Summary of the method: as §1

Gal(b1-4)Glc6S = target: Gal(b1-4)Glc6S
Summary of the method: as §1

Gal(b1-4)GlcNAc(b1-2)Man = target: Gal(b1-4)GlcNAc(b1-2)Man
Summary of the method: as §1

[19] = target: Gal(b1-4)GlcNAc(b1-2)Man(a1-3)Man(b1-4)GlcNAc(b1-4)GlcNAc
Summary of the method: as §1

[20] = target: Gal(b1-4)GlcNAc(b1-2)[Gal(b1-4)GlcNAc(b1-4)]Man(a1-3)[Gal(b1-4)GlcNAc(b1-2)[Gal(b1-4)GlcNAc(b1-6)]Man(a1-6)]Man(b1-4)GlcNAc(b1-4)GlcNAc
Summary of the method: as §1

[21] = target: Gal(b1-4)GlcNAc(b1-3)Gal(b1-4)GlcNAc(b1-2)Man(a1-3)[Gal(b1-4)GlcNAc(b1-3)Gal(b1-4)GlcNAc(b1-2)Man(a1-6)]Man(b1-4)GlcNAc(b1-4)[Fuc(a1-6)]GlcNAc
Summary of the method: as §1

[22] = target: Gal(b1-4)GlcNAc(b1-3)Gal(b1-4)GlcNAc(b1-3)Gal(b1-4)GlcNAc(b1-2)Man(a1-3)[Gal(b1-4)GlcNAc(b1-3)Gal(b1-4)GlcNAc(b1-3)Gal(b1-4)GlcNAc(b1-2)Man(a1-6)]Man(b1-4)GlcNAc(b1-4)[Fuc(a1-6)]GlcNAc
Summary of the method: as §1

[23] = target: GalNAc(b1-3)Gal(a1-4)Gal(b1-4)GlcNAc(b1-3)Gal(b1-4)Glc
Summary of the method: as §1

GalNAc(b1-4)GlcNAc6S = target: GalNAc(b1-4)GlcNAc6S
Summary of the method: as §1

GlcA(b1-6)Gal = target: GlcA(b1-6)Gal
Summary of the method: as §1

[24] = target: GlcNAc(b1-2)Man(a1-3)[GlcNAc(b1-2)Man(a1-6)]Man(b1-4)GlcNAc(b1-4)GlcNAc
Summary of the method: as §1

[25] = target: GlcNAc(b1-2)[GlcNAc(b1-4)]Man(a1-3)[GlcNAc(b1-4)][GlcNAc(b1-2)[GlcNAc(b1-6)]Man(a1-6)]Man(b1-4)GlcNAc(b1-4)[Fuc(a1-6)]GlcNAc
Summary of the method: as §1

GlcNAc(b1-3)Gal(b1-4)Glc = target: GlcNAc(b1-3)Gal(b1-4)Glc
Summary of the method: as §1

[26] = target: GlcNAc(b1-3)Gal(b1-4)GlcNAc(b1-3)Gal(b1-4)GlcNAc(b1-2)[GlcNAc(b1-3)Gal(b1-4)GlcNAc(b1-3)Gal(b1-4)GlcNAc(b1-6)]Man(a1-6)[GlcNAc(b1-3)Gal(b1-4)GlcNAc(b1-3)Gal(b1-4)GlcNAc(b1-2)Man(a1-3)]Man(b1-4)GlcNAc(b1-4)[Fuc(a1-6)]GlcNAc
Summary of the method: as §1

[27] = target: GlcNAc(b1-3)Gal(b1-4)GlcNAc(b1-3)Gal(b1-4)GlcNAc(b1-3)Gal(b1-4)GlcNAc(b1-2)Man(a1-3)[GlcNAc(b1-3)Gal(b1-4)GlcNAc(b1-3)Gal(b1-4)GlcNAc(b1-3)Gal(b1-4)GlcNAc(b1-2)Man(a1-6)]Man(b1-4)GlcNAc(b1-4)GlcNAc
Summary of the method: as §1

[28] = target: GlcNAc(b1-3)Gal(b1-4)GlcNAc(b1-3)Gal(b1-4)GlcNAc(b1-3)Gal(b1-4)GlcNAc(b1-3)Gal(b1-4)GlcNAc(b1-2)Man(a1-3)[GlcNAc(b1-3)Gal(b1-4)GlcNAc(b1-3)Gal(b1-4)GlcNAc(b1-3)Gal(b1-4)GlcNAc(b1-3)Gal(b1-4)GlcNAc(b1-2)Man(a1-6)]Man(b1-4)GlcNAc(b1-4)[Fuc(a1-6)]GlcNAc
Summary of the method: as §1

[29] = target: GlcNAc(b1-3)[GlcNAc(b1-6)]GalNAc
Summary of the method: as §1

GlcNAc(b1-4)GlcNAc = target: GlcNAc(b1-4)GlcNAc
Summary of the method: as §1

[30] = target: GlcNAc6S(b1-3)Gal(b1-4)GlcNAc
Summary of the method: as §1

[31] = target: Man(a1-3)[Man(a1-6)]Man(a1-6)[Man(a1-2)Man(a1-3)]Man(b1-4)GlcNAc(b1-4)GlcNAc
Summary of the method: as §1

[32] = target: Neu5Ac(a2-3)Gal(b1-3)GalNAc(b1-3)Gal(a1-4)Gal(b1-4)Glc
Summary of the method: as §1

[33] = target: Neu5Ac(a2-3)Gal(b1-3)GlcNAc
Summary of the method: as §1

[34] = target: Neu5Ac(a2-3)Gal(b1-3)GlcNAc(b1-2)Man
Summary of the method: as §1

Neu5Ac(a2-3)Gal(b1-4)Glc = target: Neu5Ac(a2-3)Gal(b1-4)Glc
Summary of the method: as §1

[35] = target: Neu5Ac(a2-3)Gal(b1-4)GlcNAc(b1-2)Man(a1-3)[GlcNAc(b1-4)][Neu5Ac(a2-3)Gal(b1-4)GlcNAc(b1-2)Man(a1-6)]Man(b1-4)GlcNAc(b1-4)GlcNAc
Summary of the method: as §1

[36] = target: Neu5Ac(a2-3)Gal(b1-4)GlcNAc(b1-6)GalNAc
Summary of the method: as §1

[37] = target: Neu5Ac(a2-3)[Neu5Ac(a2-6)]GalNAc
Summary of the method: as §1

Neu5Ac(a2-8)Neu5Ac = target: Neu5Ac(a2-8)Neu5Ac
Summary of the method: as §1

[38] = target: Neu5Ac(a2-8)Neu5Ac(a2-8)Neu5Ac(a2-3)[GalNAc(b1-4)]Gal(b1-4)Glc
Summary of the method: as §1

[39] = target: Neu5Gc(a2-8)Neu5Gc(a2-6)Gal(b1-4)GlcNAc
Summary of the method: as §1

B1: PX9916F-bfa-443-24-443 (Bacteroides fragilis) (protein)
chain: DIRPVGSVIPQTAEEYRALLARAYLNVPNDRGLACLRSDEMLVNDNEYDRNSYGDIERWNDVSPFPGTSQFTWSNFYNVLFIANQVIESQKEITEGTPEVVNQLVGEAHLLRAYLHFVLVNLHGQPYTKSGALNSKSIPLKLDTDLEKTLGRNTVEEVYTSILSDIEHARELINKEKWETVFSYRFNVLSVDALQSRVSLYMGAWPKCLESAEAVLAKKSVLVDMNETPLALPNHFESVESITALEQVMGSSVNNAVWVPATFLALYQEGDKRLAAYFAAPDENGNRKSSKGGKREFSCTFRVGELYLNAAEAAANMDKLPHARMRLLELMRKRYTPEAYDKKENAVNVMDKNALISEILNERARELAFEGHRWFDLRRTTRPRMVKVLQGKTYILEQDDPRYTIPIPRDAIAANPGLAN
[1]
  glycan array binding signal (z-score): 3.24
[2]
  glycan array binding signal (z-score): 0.31
[3]
  glycan array binding signal (z-score): -0.372
[4]
  glycan array binding signal (z-score): -0.338
[5]
  glycan array binding signal (z-score): 0.848
[6]
  glycan array binding signal (z-score): 8.18
[7]
  glycan array binding signal (z-score): 8.54
[8]
  glycan array binding signal (z-score): 2.44
[9]
  glycan array binding signal (z-score): 0.212
[10]
  glycan array binding signal (z-score): 2.91
[11]
  glycan array binding signal (z-score): 3.87
[12]
  glycan array binding signal (z-score): 0.001
[13]
  glycan array binding signal (z-score): 0.251
Fuc(a1-4)GlcNAc
  glycan array binding signal (z-score): 1.76
[14]
  glycan array binding signal (z-score): -0.056
Gal(a1-3)GalNAc
  glycan array binding signal (z-score): -0.469
Gal(a1-4)GlcNAc
  glycan array binding signal (z-score): -0.265
Gal(b1-2)Gal
  glycan array binding signal (z-score): 0.596
[15]
  glycan array binding signal (z-score): 0.347
[16]
  glycan array binding signal (z-score): 1.79
[17]
  glycan array binding signal (z-score): -0.126
[18]
  glycan array binding signal (z-score): 0
Gal(b1-4)Glc6S
  glycan array binding signal (z-score): 0.038
Gal(b1-4)GlcNAc(b1-2)Man
  glycan array binding signal (z-score): 2.63
[19]
  glycan array binding signal (z-score): -0.479
[20]
  glycan array binding signal (z-score): -0.78
[21]
  glycan array binding signal (z-score): 0.44
[22]
  glycan array binding signal (z-score): 2.81
[23]
  glycan array binding signal (z-score): 0.078
GalNAc(b1-4)GlcNAc6S
  glycan array binding signal (z-score): 0.581
GlcA(b1-6)Gal
  glycan array binding signal (z-score): 2.71
[24]
  glycan array binding signal (z-score): -0.266
[25]
  glycan array binding signal (z-score): -1.61
GlcNAc(b1-3)Gal(b1-4)Glc
  glycan array binding signal (z-score): -0.475
[26]
  glycan array binding signal (z-score): -0.316
[27]
  glycan array binding signal (z-score): 2.55
[28]
  glycan array binding signal (z-score): -0.064
[29]
  glycan array binding signal (z-score): -0.249
GlcNAc(b1-4)GlcNAc
  glycan array binding signal (z-score): 0.138
[30]
  glycan array binding signal (z-score): 0.017
[31]
  glycan array binding signal (z-score): 1.23
[32]
  glycan array binding signal (z-score): 0.297
[33]
  glycan array binding signal (z-score): -0.376
[34]
  glycan array binding signal (z-score): 4.28
Neu5Ac(a2-3)Gal(b1-4)Glc
  glycan array binding signal (z-score): 0.058
[35]
  glycan array binding signal (z-score): -1.31
[36]
  glycan array binding signal (z-score): -0.155
[37]
  glycan array binding signal (z-score): -0.772
Neu5Ac(a2-8)Neu5Ac
  glycan array binding signal (z-score): 1.37
[38]
  glycan array binding signal (z-score): -0.695
[39]
  glycan array binding signal (z-score): -0.576
